Experimental findings from PubChem BioAssay are described below.

Activity calls are given as the source filed them.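 Rule for the calls, unless noted: active = superoxide response below 65% of plate, a cut near 3 SD across the whole screen; inactive = the rest.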

As usually defined, the inhibition is the change of the read-out against control, counted positive when it falls.

Test [1] is described as follows: reduced mouse 2C T cell binding to pMHC/ICAM-1 vesicles – MLPCN validation set, flow cytometry, LFA-1/ICAM-1 modulator project, pilot screen (AID 2523;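 active = response below a set limit, under 55% cells CD8-positive and vesicle-bound, and CD8 cells' 90th-percentile brightness under 279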;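 for vesicle binding response: mean PE anti-B7-1 fluorescence of CD8+ cells relative to row control; 100% = QL9-loaded vesicles with DMSO vehicle in the same plate row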). To be noted: 2C mouse CD8+ T cells, at 7 µM, stronger effect = lower value; double positive events: measured here: CD8+/vesicle+ event percentage.
For test [2], the target named is Integrin beta-1 (Homo sapiens) + Integrin alpha-4 (Homo sapiens) (UniProt P13612+P05556). Put plainly: alpha4beta1 integrin LIBS antibody binding reduction – U937 cells, HUTS-21 mAb, flow cytometry, validation set, VLA-4 allosteric modulator project, pilot screen (AID 2674;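 active = inhibition above 50%, about 3 SD of the validation set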;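 note: antibody binding induced by the VLA-4 ligand LDV present at three times its Kd; 0% = LDV ligand with antibody and no compound and 100% = antibody without LDV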). To be noted: HUTS-21 LIBS mAb binding, at 6.7 µM, stronger effect = higher value, binding induced by LDV ligand.
Sequence of Integrin beta-1 (Homo sapiens) + Integrin alpha-4 (Homo sapiens) (P05556 whole entry, looked up): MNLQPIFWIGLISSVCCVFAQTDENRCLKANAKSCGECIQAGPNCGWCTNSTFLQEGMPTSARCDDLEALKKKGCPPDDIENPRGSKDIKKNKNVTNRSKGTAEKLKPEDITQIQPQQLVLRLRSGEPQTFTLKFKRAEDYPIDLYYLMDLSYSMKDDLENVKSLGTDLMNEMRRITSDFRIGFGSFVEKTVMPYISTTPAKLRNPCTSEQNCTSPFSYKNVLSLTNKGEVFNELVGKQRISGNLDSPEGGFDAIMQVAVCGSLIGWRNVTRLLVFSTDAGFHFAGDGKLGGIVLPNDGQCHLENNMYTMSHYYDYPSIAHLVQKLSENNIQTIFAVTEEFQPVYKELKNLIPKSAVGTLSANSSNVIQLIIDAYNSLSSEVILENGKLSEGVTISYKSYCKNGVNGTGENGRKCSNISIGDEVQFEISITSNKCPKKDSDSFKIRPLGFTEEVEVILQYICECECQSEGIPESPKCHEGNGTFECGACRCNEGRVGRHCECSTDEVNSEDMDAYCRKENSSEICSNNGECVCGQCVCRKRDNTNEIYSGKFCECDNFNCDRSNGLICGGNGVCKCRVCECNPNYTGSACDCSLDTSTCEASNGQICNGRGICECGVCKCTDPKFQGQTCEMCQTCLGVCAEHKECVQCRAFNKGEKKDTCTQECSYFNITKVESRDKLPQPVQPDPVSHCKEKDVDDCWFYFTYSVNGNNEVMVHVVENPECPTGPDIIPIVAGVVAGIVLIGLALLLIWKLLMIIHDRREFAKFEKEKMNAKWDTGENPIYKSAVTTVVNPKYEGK
Sequence of Integrin beta-1 (Homo sapiens) + Integrin alpha-4 (Homo sapiens) (P13612 whole entry, looked up): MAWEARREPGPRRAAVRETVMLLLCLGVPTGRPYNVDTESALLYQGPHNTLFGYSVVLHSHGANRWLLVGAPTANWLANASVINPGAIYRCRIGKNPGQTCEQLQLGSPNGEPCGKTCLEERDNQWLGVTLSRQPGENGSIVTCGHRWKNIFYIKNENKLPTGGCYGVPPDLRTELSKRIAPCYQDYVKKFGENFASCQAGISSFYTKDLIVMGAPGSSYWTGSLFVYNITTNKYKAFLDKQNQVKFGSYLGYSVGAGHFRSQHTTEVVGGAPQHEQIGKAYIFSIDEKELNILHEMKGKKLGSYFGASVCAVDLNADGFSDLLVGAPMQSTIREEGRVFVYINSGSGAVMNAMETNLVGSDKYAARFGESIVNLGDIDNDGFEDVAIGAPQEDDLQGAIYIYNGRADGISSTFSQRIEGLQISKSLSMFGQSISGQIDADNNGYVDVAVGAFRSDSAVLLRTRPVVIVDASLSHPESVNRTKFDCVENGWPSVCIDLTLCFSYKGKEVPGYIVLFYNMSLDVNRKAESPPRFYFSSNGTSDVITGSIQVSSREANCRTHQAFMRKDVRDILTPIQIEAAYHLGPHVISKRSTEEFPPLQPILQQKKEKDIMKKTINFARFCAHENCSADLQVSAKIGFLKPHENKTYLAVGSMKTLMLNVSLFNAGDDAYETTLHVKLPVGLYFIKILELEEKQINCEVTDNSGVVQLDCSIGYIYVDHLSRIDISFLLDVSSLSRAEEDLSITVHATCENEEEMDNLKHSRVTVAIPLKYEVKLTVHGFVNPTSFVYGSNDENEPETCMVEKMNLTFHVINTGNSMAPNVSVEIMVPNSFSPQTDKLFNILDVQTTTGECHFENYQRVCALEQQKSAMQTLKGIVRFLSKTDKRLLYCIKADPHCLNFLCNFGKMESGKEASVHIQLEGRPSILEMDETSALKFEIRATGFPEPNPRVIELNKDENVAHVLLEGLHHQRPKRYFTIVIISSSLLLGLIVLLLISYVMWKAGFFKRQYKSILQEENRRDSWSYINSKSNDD

Test [3] can be described thus: calorie-restriction mimetic ROS inhibitors, yeast – validation compound set, pilot screen (AID 2706).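 Note: yeast exposed to compound for one week at 30 degrees C before staining; 100% = mean of all compound wells on the same plate.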 To be noted: S. cerevisiae aging, superoxide DHE fluorescence; at 10 µM, stronger effect = lower value.
The target in test [4] is Beta-adrenergic receptor kinase 1 (Homo sapiens) (UniProt P25098). Put plainly: GRK2 binders displacing RNA aptamer, biochemical, validation, human GRK2, bead flow cytometry (AID 488806;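 active = aptamer binding inhibition above 30%, about 3 SD of noise from non-fluorescent compounds; inactive = inhibition at or below 30%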). To be noted: bead-bound GRK2, FAM-aptamer displacement, at 10 µM, stronger effect = higher value. Background: A flow cytometer gives signals particle by particle.
Sequence of Beta-adrenergic receptor kinase 1 (Homo sapiens) (P25098 whole entry, looked up): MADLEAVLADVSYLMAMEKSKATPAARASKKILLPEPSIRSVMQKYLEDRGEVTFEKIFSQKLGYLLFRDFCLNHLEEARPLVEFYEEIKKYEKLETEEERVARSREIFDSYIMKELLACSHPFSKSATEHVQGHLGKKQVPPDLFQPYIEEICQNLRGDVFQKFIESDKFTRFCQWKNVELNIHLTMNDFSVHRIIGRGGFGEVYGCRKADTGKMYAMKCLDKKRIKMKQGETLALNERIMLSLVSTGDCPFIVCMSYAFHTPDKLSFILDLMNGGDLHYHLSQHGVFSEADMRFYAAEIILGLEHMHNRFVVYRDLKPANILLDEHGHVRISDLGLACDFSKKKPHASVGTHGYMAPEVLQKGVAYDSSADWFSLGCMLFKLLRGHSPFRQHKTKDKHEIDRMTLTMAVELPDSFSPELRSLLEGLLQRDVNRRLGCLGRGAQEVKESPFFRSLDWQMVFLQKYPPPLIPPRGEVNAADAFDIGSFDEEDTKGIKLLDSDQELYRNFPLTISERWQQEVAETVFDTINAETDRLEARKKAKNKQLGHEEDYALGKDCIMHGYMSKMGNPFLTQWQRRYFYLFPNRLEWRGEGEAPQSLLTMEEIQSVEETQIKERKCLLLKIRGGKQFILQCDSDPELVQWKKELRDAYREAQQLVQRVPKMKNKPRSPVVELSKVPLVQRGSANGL
For test [5], the target named is AP-2 complex subunit beta (Homo sapiens) (UniProt P63010). Briefly: beta-arrestin/AP2 interaction blockers – biochemical, validation set, GST-AP2 beads, flow cytometry, pilot screen (AID 504541;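 active = inhibition above 54%, about 3 SD of non-fluorescent compounds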;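 note: AP2 carries R879A mutation and is captured from E. coli lysate; bead-bound FITC arrestin peptide fluorescence measuring arrestin peptide binding to AP2; 0% = DMSO wells and 100% = excess unlabeled arrestin peptide control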). To be noted: FITC arrestin peptide, at 10 µM, stronger effect = higher value, AP2 beta2 appendage fragment, R879A mutant.
Sequence of AP-2 complex subunit beta (Homo sapiens) (P63010 whole entry, looked up, the tested form may be a part, one chain of several): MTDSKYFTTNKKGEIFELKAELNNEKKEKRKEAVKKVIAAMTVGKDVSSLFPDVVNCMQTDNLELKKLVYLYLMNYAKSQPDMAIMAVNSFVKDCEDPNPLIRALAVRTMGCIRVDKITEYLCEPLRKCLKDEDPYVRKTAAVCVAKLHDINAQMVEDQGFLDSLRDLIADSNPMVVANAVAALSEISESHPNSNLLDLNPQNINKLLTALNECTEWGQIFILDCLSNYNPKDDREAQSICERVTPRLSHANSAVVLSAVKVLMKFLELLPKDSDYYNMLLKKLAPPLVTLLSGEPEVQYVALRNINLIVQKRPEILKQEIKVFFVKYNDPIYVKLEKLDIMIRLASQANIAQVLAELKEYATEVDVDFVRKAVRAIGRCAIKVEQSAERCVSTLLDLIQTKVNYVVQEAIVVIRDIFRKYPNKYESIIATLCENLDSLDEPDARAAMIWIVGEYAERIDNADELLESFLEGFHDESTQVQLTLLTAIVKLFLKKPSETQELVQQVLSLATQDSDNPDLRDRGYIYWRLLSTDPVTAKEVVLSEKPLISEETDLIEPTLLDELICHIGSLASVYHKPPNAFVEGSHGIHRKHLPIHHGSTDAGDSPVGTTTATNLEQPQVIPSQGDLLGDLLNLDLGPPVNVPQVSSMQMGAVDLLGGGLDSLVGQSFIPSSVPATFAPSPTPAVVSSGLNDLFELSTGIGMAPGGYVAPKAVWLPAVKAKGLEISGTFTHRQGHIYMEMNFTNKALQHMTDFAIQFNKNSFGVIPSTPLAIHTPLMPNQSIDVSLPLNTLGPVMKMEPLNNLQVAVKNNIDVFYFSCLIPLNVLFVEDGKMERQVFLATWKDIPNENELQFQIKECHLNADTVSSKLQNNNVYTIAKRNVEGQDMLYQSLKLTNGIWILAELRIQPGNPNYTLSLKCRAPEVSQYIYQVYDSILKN
Test [6] in a line: cytosolic pH regulators acting via V-ATPase – S. cerevisiae, pHLuorin, HTS validation (AID 504600; in the data active = response above about 15%;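 note: plate controls were DMSO for no effect and reference compound for full effect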). To be noted: V-ATPase proton transport, at 10 µM, stronger effect = higher value.
The test system of test [7] is anti-desmoglein-3 scFv antibody binding to human DSG3. Briefly: blockers of pathogenic pemphigus antibody–desmoglein-3 binding – biochemical, validation compound set, bead-based, flow cytometry, pilot screen (AID 588368;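 active = binding below the plate cutoff, the plate median minus 3 SD, with a reading above zero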;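 note: signal is the median channel fluorescence of bead-bound GFP antibody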). To be noted: Protein G beads, DSG3-Fc, scFv-GFP binding, at 10 µM, stronger effect = lower value.
A short description of test [8]: Nile Red efflux blockade in pump-expressing yeast – validation compound set, multiplex, phenotypic, pilot screen (AID 588506;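 active = efflux inhibition above 0.42, the validation set average plus 4 SD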;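 note: Nile Red retained in cells so higher fluorescence means more efflux inhibition; 0 = negative control wells and 1 = enniatin B 25 µM full block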). To be noted: S. cerevisiae pump-expressing triplex, Nile Red efflux flow cytometry; at 10 µM; stronger effect = higher value; the pumps come from Candida albicans.
Test [9] deals with ATP-binding cassette sub-family B member 6 (Homo sapiens) (UniProt Q9NP58). Briefly: blockers of ABCB6-driven porphyrin uptake – K562-ABCB6 cells, flow cytometry, validation set, pilot screen (AID 588550;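 active = inhibition above the screen-wide mean plus 3 SD, about 51%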;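 note: 0% = DMSO wells and 100% = benzethonium chloride 70 µM positive control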). To be noted: K562-ABCB6 porphyrin accumulation, 1 h, at 10 µM, stronger effect = higher value.
Sequence of ATP-binding cassette sub-family B member 6 (Homo sapiens) (Q9NP58 whole entry, looked up): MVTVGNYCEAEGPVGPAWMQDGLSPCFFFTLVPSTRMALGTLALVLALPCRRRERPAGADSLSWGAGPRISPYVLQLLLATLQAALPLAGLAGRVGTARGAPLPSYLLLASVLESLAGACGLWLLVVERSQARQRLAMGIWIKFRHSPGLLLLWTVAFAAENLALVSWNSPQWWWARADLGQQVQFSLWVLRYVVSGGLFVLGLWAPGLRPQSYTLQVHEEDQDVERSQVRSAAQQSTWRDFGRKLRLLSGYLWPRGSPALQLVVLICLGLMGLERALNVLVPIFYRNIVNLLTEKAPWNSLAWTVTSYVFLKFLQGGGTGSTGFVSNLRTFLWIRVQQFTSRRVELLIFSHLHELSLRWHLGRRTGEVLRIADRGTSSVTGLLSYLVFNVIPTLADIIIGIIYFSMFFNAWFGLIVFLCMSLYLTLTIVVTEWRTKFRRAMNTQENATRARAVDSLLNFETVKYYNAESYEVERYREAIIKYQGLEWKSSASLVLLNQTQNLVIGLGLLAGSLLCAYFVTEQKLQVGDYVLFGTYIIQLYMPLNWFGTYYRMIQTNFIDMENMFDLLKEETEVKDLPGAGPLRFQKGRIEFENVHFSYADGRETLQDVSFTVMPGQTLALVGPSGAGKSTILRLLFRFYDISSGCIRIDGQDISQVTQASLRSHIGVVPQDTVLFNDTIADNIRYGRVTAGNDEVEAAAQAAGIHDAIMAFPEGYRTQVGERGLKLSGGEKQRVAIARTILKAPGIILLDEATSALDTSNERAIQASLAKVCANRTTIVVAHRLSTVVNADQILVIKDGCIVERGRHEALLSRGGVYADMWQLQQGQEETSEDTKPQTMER
The nature of test [10]: AML differentiation inducers, ER-HoxA9 marrow cells – cell-based, GFP/MAC1 double positive, flow cytometry, validation set, primary screen (AID 588685;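 active = differentiation response of at least 50%, scaled between solvent and reference control, from cells with both markers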;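 note: compound exposure lasts four days before antibody staining and flow analysis; 0% = DMSO wells and 100% = 5 µM fulvestrant positive control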). To be noted: stronger effect = higher value, normalized: vehicle 0, fulvestrant 100.

In [1], `Nc1ncnc2c1ncn2C1OC(CO)C(O)C1O` (centres undefined) yielded a double positive events of 48.3%. In addition, in test [1], the vesicle binding response is 175% (inactive). Moreover, the inhibition in test [2] was -6.77% (inactive); in test [5] it was -4.3% (inactive); in test [9], 5% (inactive). Moreover, the superoxide response (% of plate) in test [3] was 102% (inactive). The aptamer binding inhibition in test [4] is 3% (inactive). Moreover, in [6], the response is 0.12% (inactive). In addition, in test [7], the binding (% of control) was 110% (inactive). Also, the efflux inhibition (fraction of control) in test [8] is -0.01 (inactive). The differentiation response in test [10] was -18% (inactive).

`Cc1ncc(C(=O)O)c(C(=O)O)c1N` gave a double positive events in [1] of 52.2%. Moreover, the vesicle binding response in test [1] was 184% (inactive). The inhibition in test [2] was 4.42% (inactive); in [5], -2.62% (inactive); in [9], 8% (inactive). The superoxide response (% of plate) in [3] is 110% (inactive). In addition, the aptamer binding inhibition in test [4] was 2% (inactive). Moreover, the response in [6] was -3.73% (inactive). In addition, the binding (% of control) in test [7] is 100% (inactive). In addition, the efflux inhibition (fraction of control) in test [8] was -0.09 (inactive). Also, in [10], the differentiation response is -14.7% (inactive).

Consider `Cn1c(=O)[nH]c(=O)c2c1nc(Br)n2CCCO`, for which, in test [1], the double positive events is 64.5%. Also, the vesicle binding response in [1] is 261% (inactive). In addition, the inhibition in test [2] was 6.29% (inactive); in [5], 7.12% (inactive); in test [9], 8% (inactive). Also, the superoxide response (% of plate) in test [3] is 90.2% (inactive). The aptamer binding inhibition in test [4] was 0% (inactive). In test [6], the response is 0.07% (inactive). In test [7], the binding (% of control) is 109% (inactive). For the same compound, in [8], the efflux inhibition (fraction of control) is -0.01 (inactive). Moreover, the differentiation response in [10] is -24.4% (inactive).

In turn, `O=C(NC(CO)Cc1ccc([N+](=O)[O-])cc1)C(Cl)Cl` (centres undefined) registered a double positive events in test [1] of 57.3%. Besides, the vesicle binding response in test [1] is 146% (inactive). Besides, the inhibition in test [2] is -11.4% (inactive); in test [5] it was 0.05% (inactive); in [9], 14% (inactive). Also, the superoxide response (% of plate) in test [3] was 100% (inactive). The aptamer binding inhibition in [4] is 15% (inactive). The response in [6] is 0.32% (inactive). The binding (% of control) in [7] is 100% (inactive). Besides, the efflux inhibition (fraction of control) in [8] is -0.24 (inactive). In addition, the differentiation response in [10] was -24.4% (inactive).

In test [1], `Cc1nc(N[C@@H](Cc2c[nH]c3ccccc23)C(=O)O)c2oc3ccccc3c2n1` gave a double positive events of 62.1%. Moreover, in [1], the vesicle binding response was 218% (inactive). Besides, the inhibition in [2] was -0.24% (inactive); in test [5] it was -8.46% (inactive); in [9] it was 9% (inactive). For the same compound, the superoxide response (% of plate) in test [3] was 104% (inactive). In [4], the aptamer binding inhibition was 0% (inactive). The response in [6] was -0.92% (inactive). Further, the binding (% of control) in test [7] was 102% (inactive). Further, in [8], the efflux inhibition (fraction of control) is -0.24 (inactive). In test [10], the differentiation response was -9.89% (inactive).

Turning to `CC1(C)CC(=O)c2cc(O)ccc2O1`, in test [1], the double positive events was found to be 61%. The vesicle binding response in test [1] was 199% (inactive). For the same compound, the inhibition was 13.8% (inactive) in [2], 10.6% (inactive) in test [5] and 11% (inactive) in test [9]. Besides, in test [3], the superoxide response (% of plate) was 95.8% (inactive). For the same compound, the aptamer binding inhibition in [4] was 3% (inactive). The response in [6] is -2.03% (inactive). Moreover, in test [7], the binding (% of control) is 107% (inactive). Moreover, in test [8], the efflux inhibition (fraction of control) was -0.01 (inactive). In addition, the differentiation response in [10] was -13.1% (inactive).

In turn, `Cc1cc(=O)oc(C)c1C(=O)NCCC(C)C` displayed a double positive events in [1] of 53.1%. For the same compound, the vesicle binding response in test [1] is 150% (inactive). Moreover, the figures for the inhibition in test [2], in [5] and in test [9] were -1.17% (inactive), -9.02% (inactive) and 15% (inactive), respectively. Moreover, the superoxide response (% of plate) in test [3] is 87.3% (inactive). Also, the aptamer binding inhibition in test [4] was 0% (inactive). In test [6], the response is 7.71% (inactive). Besides, the binding (% of control) in test [7] is 102% (inactive). For the same compound, in test [8], the efflux inhibition (fraction of control) was 0.37 (inactive). In addition, the differentiation response in [10] is 32.1% (inactive).

Consider `O=C(CNC(=O)OCc1ccccc1)NC1CCCCCC1`, for which the double positive events in test [1] is 55.1%. The vesicle binding response in test [1] is 201% (inactive). In addition, the inhibition in test [2] was 10% (inactive); in [5] it was 1.41% (inactive); in test [9], 12% (inactive). In addition, the superoxide response (% of plate) in test [3] was 90.8% (inactive). Moreover, the aptamer binding inhibition in test [4] is 4% (inactive). Besides, in [6], the response was 11.3% (inactive). Further, the binding (% of control) in test [7] is 99.1% (inactive). Also, in test [8], the efflux inhibition (fraction of control) was -0.05 (inactive). In addition, the differentiation response in test [10] was 6.26% (inactive).

Take `COc1c2occc2c(OC)c2c(=O)cc(C(F)(F)C(F)(F)F)oc12`: in test [1], the double positive events came out at 50%. For the same compound, the vesicle binding response in [1] was 156% (inactive). Also, the inhibition was 3.49% (inactive) in test [2], -6.1% (inactive) in test [5] and 9% (inactive) in test [9]. In test [3], the superoxide response (% of plate) is 123% (inactive). Also, the aptamer binding inhibition in test [4] was 2% (inactive). In [6], the response is -16% (inactive). In test [7], the binding (% of control) was 103% (inactive). In test [8], the efflux inhibition (fraction of control) was 0.03 (inactive). The differentiation response in [10] is -16.4% (inactive).

In the case of `Cc1ccc(OCCSc2ncccn2)c(C)c1`, in test [1], the double positive events came to 49.1%. Besides, the vesicle binding response in test [1] was 186% (inactive). Besides, the inhibition in test [2] was 3.49% (inactive); in test [5], -11.2% (inactive); in test [9], 10% (inactive). Further, the superoxide response (% of plate) in [3] is 114% (inactive). In addition, in test [4], the aptamer binding inhibition is 1% (inactive). The response in [6] is 12.3% (inactive). In addition, in test [7], the binding (% of control) was 98% (inactive). Moreover, the efflux inhibition (fraction of control) in test [8] is 0.14 (inactive). In addition, the differentiation response in test [10] is -13.1% (inactive).

As for `CC(=Nc1ccccc1)C1=C(O)CCCC1=O`, the double positive events in test [1] amounted to 61.6%. Also, the vesicle binding response in [1] is 312% (inactive). Further, the results for the inhibition in test [2], in [5] and in test [9] were 13.8% (inactive), -9.14% (inactive) and 0% (inactive), respectively. Also, the superoxide response (% of plate) in test [3] is 104% (inactive). Moreover, in test [4], the aptamer binding inhibition is 1% (inactive). Further, the response in [6] was 8.27% (inactive). In [7], the binding (% of control) was 97.7% (inactive). Moreover, the efflux inhibition (fraction of control) in test [8] was -0.24 (inactive). Also, the differentiation response in test [10] is -21.2% (inactive).

Regarding `COc1ccc(CNC(=O)c2cc3c(=O)n4ccccc4nc3n(Cc3cccnc3)c2=N)cc1`, the double positive events in test [1] is 60.5%. For the same compound, in test [1], the vesicle binding response was 131% (inactive). Also, the inhibition in test [2] was -2.11% (inactive); in [5] it was -0.26% (inactive); in [9] it was 4% (inactive). The superoxide response (% of plate) in [3] was 92.2% (inactive). Also, the aptamer binding inhibition in test [4] was -6% (inactive). For the same compound, the response in [6] was 3.99% (inactive). Moreover, in [7], the binding (% of control) was 112% (inactive). Also, the efflux inhibition (fraction of control) in test [8] is 0.22 (inactive). Further, the differentiation response in test [10] is -9.89% (inactive).

On to `COc1ccc(C2CNC(=O)C2)cc1OC1CCCC1` (centres undefined), for which, in test [1], the double positive events amounted to 53.3%. Further, in test [1], the vesicle binding response is 151% (inactive). Also, the values for the inhibition in [2], in test [5] and in test [9] were -8.64% (inactive), 23.8% (inactive) and 7% (inactive), respectively. The superoxide response (% of plate) in [3] is 104% (inactive). In addition, the aptamer binding inhibition in test [4] was -6% (inactive). For the same compound, the response in test [6] was -25.8% (inactive). Moreover, in test [7], the binding (% of control) was 105% (inactive). Also, the efflux inhibition (fraction of control) in [8] is -0.12 (inactive). Further, the differentiation response in test [10] was -3.43% (inactive).

Turning to `O=C(O)C[C@@H](O)C(=O)O`, the double positive events in [1] worked out at 56.6%. The vesicle binding response in test [1] is 193% (inactive). Besides, the values for the inhibition in [2], in [5] and in test [9] were 0.69% (inactive), -10.9% (inactive) and 4% (inactive), respectively. Besides, in test [3], the superoxide response (% of plate) is 104% (inactive). Moreover, in test [4], the aptamer binding inhibition is 2% (inactive). Besides, the response in test [6] was -4.82% (inactive). Moreover, the binding (% of control) in test [7] is 102% (inactive). For the same compound, in [8], the efflux inhibition (fraction of control) is -0.2 (inactive). In test [10], the differentiation response is 6.26% (inactive).
